# Source: ChEMBL document CHEMBL3988442, “University of Dundee, Small-Polar-MMV Screening Library” (2021)
# In all, about 66,000 compounds went through this assay and about 960 (1.5%) showed an effect of 50% or more. The list comes from a sample in which strong results are over-represented; it also holds similar structures and randomly drawn compounds.
# Test system: Trypanosoma brucei
# Test: Trypanosoma brucei 72 hour study
# Type: functional, organism-based
# Design: scale not given: in the data most compounds retested in dose-response had high values
compound,measurement,setting,value
Cc1nc(N(C)C2CCCCC2)ncc1C(C)NC(=O)c1cccnc1 (configuration not stated),Percent Effect,"30.3 µM, […]",-134.2%
CN1CCCC[C@@H]2[C@H]1[C@@H](c1ccccc1)CCN2C(=O)c1ccncc1,Percent Effect,"30.3 µM, […]",2.626%
CN(c1ncc(C(=O)NCc2ccccc2)c(N)n1)C1CCCCC1,Percent Effect,"30.3 µM, […]",91.96%
CCn1ccnc1CN1CCCC(CO)(Cc2cccc(OC)c2)C1 (configuration not stated),Percent Effect,"30 µM, 30.03 µM",-22.09%
Cc1cc(C(F)(F)F)nn1CC(C)C(=O)Nc1ccccn1 (configuration not stated),Percent Effect,"30.3 µM, […]",13.6%
Cc1cc(C)c(C#N)c(NCCn2cnnc2C(C)C)n1,Percent Effect,"30 µM, 30.03 µM",-40.75%
Cc1nc(CN2CCCC(CCc3cccc(C(F)(F)F)c3)C2)co1 (configuration not stated),Percent Effect,"30.3 µM, […]",40.44%
CCCc1cncnc1N1CCC(NCc2ccncc2)CC1,Percent Effect,"30 µM, 30.03 µM",-66.51%
CCCN(C(=O)c1ccncc1)c1nc2c(s1)CCc1c-2cnn1C,Percent Effect,"30.3 µM, […]",55.53%
CCCS(=O)(=O)N1C[C@@H](c2ccccc2)[C@@]2(CCNC2=O)C1,Percent Effect,"30.3 µM, […]",-54.35%
CN(Cc1ccco1)C[C@H]1OC[C@@H]2CN(c3ncc(F)cn3)CC[C@@H]21.O=C(O)C(F)(F)F.O=C(O)C(F)(F)F,Percent Effect,"30.3 µM, […]",-14.08%
CO[C@H]1CCN(c2nnc(C)s2)C[C@@H]1Cc1ccccc1.O=C(O)C(F)(F)F,Percent Effect,"30.3 µM, […]",12.72%
CC(C)n1c(=O)nc2n1C(=O)N(c1ccccc1)C2,Percent Effect,"30 µM, 30.03 µM",14.82%
COCCNC(=O)[C@H]1C[C@@H]2CCN(c3ncccn3)C[C@H]2O1.O=C(O)C(F)(F)F,Percent Effect,"30.3 µM, […]",-89.35%
COC(=O)c1ccc(N2CCN(C(=O)c3cnc(C)cn3)C(C)C2)cc1 (configuration not stated),Percent Effect,"30.3 µM, […]",8.397%
Cc1cc(C)n(CC2CN(c3nnc(C)c(C)c3C#N)CCO2)n1 (configuration not stated),Percent Effect,"30.3 µM, […]",5.324%
Cc1oncc1C(=O)N1CC2CC1(C(=O)N(C)C)C2,Percent Effect,"30.3 µM, […]",-15.18%
CC(=O)Nc1cc(C2CC2)nn1-c1nc(C)c(C)c(=O)[nH]1,Percent Effect,"30 µM, 30.03 µM",-12.81%
CCn1nnc2c1C(COCC(=O)N(C)C)CN(Cc1ccco1)C2.O=C(O)C(F)(F)F (configuration not stated),Percent Effect,"30.3 µM, […]",-38.68%
CC(C)Oc1cc(N2C[C@@H](C)O[C@@H](C)C2)nc(N)n1,Percent Effect,"30.3 µM, […]",-11.25%
COc1ccc(C)cc1NC(=O)Nc1cnc(N2CCN(C)CC2)nc1,Percent Effect,"30 µM, 30.03 µM",53.87%
CNC(=O)N1CCC2(CC1)c1ncc(C)n1CCN2C.O=C(O)C(F)(F)F.O=C(O)C(F)(F)F,Percent Effect,"30.3 µM, […]",11.26%
CN(C)CCn1ccc2cc(NC(=O)NCc3ncnn3C)ccc21,Percent Effect,"30.3 µM, […]",-3.411%
COc1ccc(Cl)cc1C(C(=O)O)N1CCSCC1 (configuration not stated),Percent Effect,"30.3 µM, […]",-71.2%
Cc1nccn1CCC1CCNCC1.Cl.Cl,Percent Effect,"30.3 µM, […]",-19.74%
Cl.c1ccc(-c2ccc(C3CNCCO3)nc2)cc1 (configuration not stated),Percent Effect,"30 µM, 30.03 µM",-8.657%
COCCN1CCC(CNC(=O)C2(c3ccccc3)CCOCC2)C1 (configuration not stated),Percent Effect,"30.3 µM, […]",-10.94%
CC(CNCc1ccc(Cl)cc1)Oc1ccccn1.Cl (configuration not stated),Percent Effect,"30 µM, 30.03 µM",-4.288%
Cc1ccc(CN2C[C@@H]3[C@@H](C(=O)NCC(C)C)CCS(=O)(=O)[C@@H]3C2)cc1.O=C(O)C(F)(F)F,Percent Effect,"30.3 µM, […]",-11.51%
CC(NC(=O)c1ccc(=O)n(C)c1)c1ccccc1-n1cccn1 (configuration not stated),Percent Effect,"30 µM, 30.03 µM",-14.43%
CO[C@@H]1CCN(c2nnc(C)s2)C[C@@H]1Cc1cccc(C)c1.O=C(O)C(F)(F)F,Percent Effect,"30.3 µM, […]",-8.568%
Cc1ccc(-c2cc(C(F)(F)F)nc(N3CCOCC3)n2)s1,Percent Effect,"30 µM, 30.03 µM",-24.17%
COc1cc(C2Nc3cc(Cl)ccc3C3=NCCN32)ccc1O (configuration not stated),Percent Effect,"30.3 µM, […]",69.32%
CN1C[C@@H]2CC[C@H](CC1=O)N2C(=O)c1ccc(-c2ccccc2)[nH]c1=O,Percent Effect,"30.3 µM, […]",2.014%
O=C1NCC2(CCCN(Cc3ccc(F)cc3)C2)Oc2ccccc21 (configuration not stated),Percent Effect,"30.3 µM, […]",13.09%
CC(Nc1ccc(C#N)cc1F)c1cccc(S(N)(=O)=O)c1 (configuration not stated),Percent Effect,"30 µM, 30.03 µM",35.16%
Cc1noc(C)c1CN1C[C@@H]2COC[C@H](C(=O)N3CCOCC3)[C@@H]2C1.O=C(O)C(F)(F)F,Percent Effect,"30.3 µM, […]",-95.08%
NC1(C(=O)NCC2CCCN(Cc3cccc4nonc34)C2)CCC1 (configuration not stated),Percent Effect,"30 µM, 30.03 µM",54.97%
Cc1cc(C)nc(N2CCc3ccc(OC(F)F)cc3C2)n1,Percent Effect,"30.3 µM, […]",70.84%
CN1CC2(CCN(Cc3cccnc3)CC2)c2cccc(F)c21.Cl,Percent Effect,"30.3 µM, […]",100.8%
Cc1cnc(N2CCC3(CCN(CC4CCCC4)C3=O)CC2)nc1.O=C(O)C(F)(F)F,Percent Effect,"30.3 µM, […]",-22.16%
Cc1ccc(CN2CCCC3(CCN(S(C)(=O)=O)C3)C2)o1.O=C(O)C(F)(F)F (configuration not stated),Percent Effect,"30 µM, 30.03 µM",16.24%
CN(C)C[C@@H]1CCC[C@@H]2CN(c3nccc(C(F)(F)F)n3)C[C@@H]21.O=C(O)C(F)(F)F,Percent Effect,"30.3 µM, […]",99.5%
CN1C(=O)CC(c2cnn(C)c2)C12CCN(CC1CCOCC1)CC2.O=C(O)C(F)(F)F (configuration not stated),Percent Effect,"30.3 µM, […]",-2.852%
Cc1noc(C)c1CN1CCn2cc(CN3CCCC3)nc2C1.O=C(O)C(F)(F)F.O=C(O)C(F)(F)F,Percent Effect,"30.3 µM, […]",0.2362%
Cc1ccc(CN2CCc3ncnc(-c4ccncc4)c3CC2)o1.O=C(O)C(F)(F)F.O=C(O)C(F)(F)F,Percent Effect,"30.3 µM, […]",-37.96%
Nc1ncncc1-c1noc([C@@H]2CCCN2CCCc2ccccc2)n1,Percent Effect,"30.3 µM, […]",101.5%
Nc1ncncc1-c1noc([C@@H]2CCCN2CC2CC2)n1,Percent Effect,"30.3 µM, […]",-4.914%
Nc1ncncc1-c1noc([C@@H]2CCCN2Cc2cccnc2)n1,Percent Effect,"30.3 µM, […]",-3.258%
O=C(O)C(F)(F)F.O=C(O)C(F)(F)F.c1cncc(-c2nnn3c2COCC(CNC2CCOCC2)C3)c1 (configuration not stated),Percent Effect,"30 µM, 30.03 µM",-0.7004%
CC(=O)N1C[C@@H](c2ccsc2)[C@@H]2CN(Cc3ccccc3)CC[C@@H]21,Percent Effect,"30 µM, 30.03 µM",3.298%
COc1cccc([C@H]2CN(C(C)=O)[C@@H]3CCN(Cc4ccsc4)C[C@H]23)c1.Cl,Percent Effect,"30.3 µM, […]",96.3%
COc1cccc(CN2CC[C@H]3[C@@H](C2)[C@H](c2ccsc2)CN3C(C)=O)c1,Percent Effect,"30.3 µM, […]",-3.85%
Cc1nnsc1C(=O)N1C[C@H]2CC[C@@H]1CN(c1cnccn1)C2,Percent Effect,"30 µM, 30.03 µM",0.47%
Cc1cnc2c(c1NCc1cccnc1)c(=O)n(C)c(=O)n2C,Percent Effect,"30 µM, 30.03 µM",-45.54%
CCc1noc(CN2CCN(C(=O)C3CC3)CC2)n1,Percent Effect,10 µM,-20.32%
Cc1cc(N2CCCC2)nc(CNS(=O)(=O)Cc2ccccc2)n1,Percent Effect,"30 µM, 30.03 µM",99.66%
CCS(=O)(=O)NCc1nc(C)cc(N2CCCC2)n1,Percent Effect,"30 µM, 30.03 µM",4.691%
O=S(=O)(Cc1ccccc1)NCc1nnc2n1CCC2,Percent Effect,"30 µM, 30.03 µM",-38.65%
CCS(=O)(=O)NCc1nc(C)cc(N2CCCCC2)n1,Percent Effect,"30 µM, 30.03 µM",-14.09%
CCS(=O)(=O)NCc1nc(C)cc(N2CCOCC2)n1,Percent Effect,"30 µM, 30.03 µM",-12.8%
CCCS(=O)(=O)NCc1nc(C)cc(N2CCCC2)n1,Percent Effect,"30 µM, 30.03 µM",60.24%
